A549 viability – A549 cytotoxicity, counter-screen for Nrf2 inhibitors. A549 ARE-Fluc cells, CellTiter-Fluor viability, 18-24 h. Potency, µM (top dose mostly 46 µM), actives largely listed as inhibitors. hit rate 0.16% among 390,000. AID 504648
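A549 ARE-Fluc cells in 5% FBS OPTI-MEM, 5000 cells/well, rested 2 h then exposed to compounds in concentration-response for 18-24 h at 37 °C. Viability by CellTiter-Fluor fluorescence (Ex 405/Em 525) after 30 min; luciferase luminescence (BugLite, 15 min, RT) read afterwards.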
Nrf2 block – Nrf2 pathway inhibition; A549 ARE-Fluc reporter, luciferase luminescence, 18-24 h; Potency, µM (titrated, usually from 46 µM), hits mostly inhibitors; hit rate 2.1% among 360,000; AID 504444; also: nearly all actives have a fitted effect of over 60% in size
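Nrf2 activity is the BugLite luminescence, read 15 min after reagent at room temperature, following CellTiter-Fluor cytotoxicity readout (30 min, 37C). Compound titrations were applied for 18-24 h to 5000 A549 ARE_Fluc cells/well in 5% FBS OPTI-MEM.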
KB-V1 cytotox – kills drug-selected multidrug resistant KB-V1 cells | KB-V1 MDR cells viability, CellTiter-Glo, 72 h | Potency, µM (series often up to 46.1 µM), usual class: cytotoxic | hit rate 3.4% among 400,000 | AID 1347076; also: nearly all actives have a fitted effect of over 60% in size
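Cytotoxicity via CellTiter-Glo luminescence after 72 h compound exposure at 37 degrees C. Cells: drug-selected KB-V1 line, DMEM phenol-red free plus 10% FBS. Compounds tested at multiple concentrations; normalized data fitted to concentration-effect curves.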
KB-3-1 tox – kills parental KB-3-1 adenocarcinoma cells; AID 1347075; KB-3-1 viability, CellTiter-Glo ATP luminescence, 72 h; hit rate 1.4% among 400,000; Potency, µM (highest dose often 46.1 µM), usual class: cytotoxic; also: nearly all actives have a fitted effect of over 60% in size
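Parental KB-3-1 viability, qHTS format: 72 h compound exposure, 37 °C; CellTiter-Glo; media-only wells and DMSO plates as controls; concentration-effect fits on corrected data.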
PI4K2A inh – PI4K2A (human) kinase inhibition; Q9BTU6; purified PI4K2A, ADP-Glo luminescence, 1 h; stronger effect = lower value; activity change, negative = inhibition, % at 76.9 µM; hit rate 0.13% among 420,000; AID 1346378; in the data active = activity change below about -50%; inconclusive = mostly about -30% to -49%
Target sequence (Q9BTU6 whole entry, looked up): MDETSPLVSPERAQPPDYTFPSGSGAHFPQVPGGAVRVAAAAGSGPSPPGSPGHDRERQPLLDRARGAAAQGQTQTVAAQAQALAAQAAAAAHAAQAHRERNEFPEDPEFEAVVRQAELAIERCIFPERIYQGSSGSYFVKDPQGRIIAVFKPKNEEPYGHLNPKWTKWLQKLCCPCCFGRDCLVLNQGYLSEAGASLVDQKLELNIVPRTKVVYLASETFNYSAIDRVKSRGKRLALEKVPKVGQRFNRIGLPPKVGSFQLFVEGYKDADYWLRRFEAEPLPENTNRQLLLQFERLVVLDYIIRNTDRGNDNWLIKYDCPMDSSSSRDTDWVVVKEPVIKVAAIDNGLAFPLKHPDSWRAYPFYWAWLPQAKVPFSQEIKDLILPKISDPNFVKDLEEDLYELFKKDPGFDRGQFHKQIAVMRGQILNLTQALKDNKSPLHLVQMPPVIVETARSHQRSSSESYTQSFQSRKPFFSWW
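PI4K2A activity was measured by ADP-Glo luminescence: enzyme (4 ug/mL stock) and phosphatidylinositol (1.2 mM stock) in Tris pH 7.5/MgCl2/EGTA/Triton X-100 buffer were reacted with ATP (300 microM stock) for one hour at ambient temperature.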
Giardia kill – kills Giardia lamblia; Giardia lamblia trophozoite viability; activity change, % at 7.66 µM, hits read low; hit rate 0.15% among 340,000; AID 540267; in the data active = activity change below about -80%; inconclusive = between about -30% and that limit;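 also: parasites exposed to compound for two days anaerobically before the ATP read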
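Each well holds 100 Giardia trophozoites and compound. After two days (48 hrs) at 37 deg C in anaerobic conditions, ATP is quantified by luminescence.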
Numbers stand for hits; 0 = inactive; ? = inconclusive; - = no result shown. Only some compounds are listed: those with a hit (about 5.7% of all), similar ones and a draw of the others. Unless noted, calls follow the shape of the dose curve; as a rule, active = well fitted curve in the direction sought with a large enough effect; inconclusive = small, poorly fitted or top-dose-only effect, or another doubt; inactive = no such curve, though single readings can be large; an effect the other way counts as inactive or inconclusive.

SMILES	A549 viability	Nrf2 block	KB-V1 cytotox	KB-3-1 tox	PI4K2A inh	Giardia kill
COc1cc2nc(CC(O)c3nc4cc(OC)c(OC)cc4[nH]3)[nH]c2cc1OC (configuration not stated)	-	-	0	0	-	-
COc1ccc(/C=C/C(=O)NC(=S)NNC(=O)c2c(-c3ccccc3)noc2C)cc1	0	?	7.3µM	?	0	0
CCCc1nnc(NC(=O)Cn2c(=O)sc3ccccc32)s1	0	0	18µM	0	0	0
O=C(N=Nc1c(O)n(Cc2ccccc2)c2ccccc12)c1cc2ccccc2cc1O	0	?	?	?	0	0
CCOc1cc(CN2CCN(c3cccc(C(F)(F)F)c3)CC2)ccc1O	0	?	16.4µM	0	0	0
COc1ccccc1NC(=O)c1cc2ccccc2o/c1=N\O	0	0	2.6µM	0	0	0
Cc1onc(-c2ccccc2)c1C(=O)NNC(=S)NC(=O)/C=C/c1ccccc1	0	?	2.9µM	?	0	0
COC[C@@H]1CCCN1c1ccc2c(c1)O[C@@H]1CCN(C1)S2(=O)=O	-	-	-	-	0	-
Cc1ccc(C)c(SC2=NS(=O)(=O)c3ccccc32)c1	0	0	0	0	-	-
CC1=NN(C(=O)COc2ccccc2C)C(O)(c2ccc(Cl)cc2)C1 (configuration not stated)	0	0	13µM	0	0	0
CC1CCN(c2ccccc2NC(=O)c2ccc([N+](=O)[O-])o2)CC1	0	0	0	0	0	0
Cc1ccc(NS(=O)(=O)c2cc3c(cc2-c2ccsc2)NC(=O)CO3)cc1C	0	0	-	-	-	-
COc1ccc(S(=O)(=O)NCCCCC(=O)O)cc1C(=O)O	0	16µM	0	0	0	0
Cc1ccc(OCCSc2nc3ccccc3n2CC(=O)N2CCCCC2)c(C)c1	0	?	12µM	?	0	-
CC(C)C[C@H]1CN([C@@H](CC(C)C)CN2CCCC2CN2C(=S)NC[C@@H]2Cc2ccc(O)cc2)C(=S)N1CC1CCCCC1 (some centres not stated)	0	?	20.6µM	?	0	0
Oc1ccccc1N=Nc1nc(-c2ccccc2)c(-c2ccccc2)[nH]1	?	?	0.92µM	0	0	0
CCNc1nc(N)c([N+](=O)[O-])c(Nc2cccc(Cl)c2)n1	-	-	-	-	0	-
COC(=O)C1=C(C)NC2=C(C(=O)CC(C)(C)C2)C1c1cn(Cc2ccc(Br)cc2)nc1-c1ccccc1 (configuration not stated)	0	13µM	?	0	0	0
CCCC1=Nc2cc(C(=O)NCCOC)ccc2Sc2ccccc21	0	?	-	-	0	-
CC1=Nc2cc(C(=O)NC3CCCCC3)ccc2Sc2ccc(Cl)cc21	0	-	-	-	0	-
O=C(c1cccs1)N1CCc2c([nH]c3ccccc23)C1c1ccccn1 (configuration not stated)	0	0	0	?	0	0
CCCCCC(=O)Nc1nc(C)c(-c2csc(Nc3cc(Cl)ccc3OC)n2)s1	0	0	0	0	0	0
CCCCN(C)C(=O)c1oc(=O)c2ccccc2c1-c1ccc(C)cc1	-	-	-	-	0	-
OC1Cc2ccccc2C1Nc1cccc(C(F)(F)F)c1 (configuration not stated)	0	?	?	0	0	0
CC(=O)c1c(C)[nH]c(C(=O)OCC(=O)Nc2cccnc2Cl)c1C	0	25.9µM	?	?	0	0
SMILES	A549 viability	Nrf2 block	KB-V1 cytotox	KB-3-1 tox	PI4K2A inh	Giardia kill
O=C(Nc1cccc(S(=O)(=O)c2cccc(NC(=O)C3CC3)c2)c1)C1CC1	0	8.2µM	?	?	0	0
O=[N+]([O-])c1ccc(N2CCCCC2)cc1SCCO	0	0	0	0	0	0
CCS(=O)(=O)N1CCc2cc(C(=O)NC(C)c3ccccc3)ccc21 (configuration not stated)	0	0	0	0	0	-
COc1ccc(CNC(=O)C2CCCN(c3nc4ccccc4o3)C2)cc1 (configuration not stated)	-	-	-	-	0	-
Cc1ncc(CO)c(/C=N/NC(=O)c2cc3c(s2)CCCC3)c1O	0	23.1µM	?	?	0	?
CC1CCC2C(=O)N(c3cccc(OS(=O)(=O)c4ccccc4)c3)C(=O)C2C1 (configuration not stated)	0	0	?	0	0	0
CCc1ccc(OCCCn2c(CCNC(=O)C3CCCCC3)nc3ccccc32)cc1	0	0	0	0	-	0
COc1ccc(C=CC(=O)c2c(OC)cc(OC)c(OC)c2O)cc1	0	0	?	0	0	0

Screening data (PubChem)
